In PubChem BioAssay AID449739 (Vanderbilt High Throughput Screening Facility, 2010):
The campaign covered roughly 100,000 compounds. About 4,200 (4.2%) were called active. For the sample, actives were picked, then their nearest neighbours and some compounds at random. Unmarked numbers belong to inactive results.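 The calls were made as follows: active = single-dose well whose peak fluorescence ratio is a statistical outlier from its plate by either plate-standardised score or position-corrected B-score; inactive = the rest.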

Target: Voltage-dependent T-type calcium channel subunit alpha-1H (Homo sapiens) (UniProt O95180)
Experiment: Cav3.2 calcium influx blockers – cell-based, Fluo-4 calcium fluorescence, FDSS, MLSMR library, primary screen (AID 449739)
Conditions: Cav3.2-expressing cells, at 10 µM, hits give low values

Sequence of Voltage-dependent T-type calcium channel subunit alpha-1H (Homo sapiens) (O95180 whole entry, looked up): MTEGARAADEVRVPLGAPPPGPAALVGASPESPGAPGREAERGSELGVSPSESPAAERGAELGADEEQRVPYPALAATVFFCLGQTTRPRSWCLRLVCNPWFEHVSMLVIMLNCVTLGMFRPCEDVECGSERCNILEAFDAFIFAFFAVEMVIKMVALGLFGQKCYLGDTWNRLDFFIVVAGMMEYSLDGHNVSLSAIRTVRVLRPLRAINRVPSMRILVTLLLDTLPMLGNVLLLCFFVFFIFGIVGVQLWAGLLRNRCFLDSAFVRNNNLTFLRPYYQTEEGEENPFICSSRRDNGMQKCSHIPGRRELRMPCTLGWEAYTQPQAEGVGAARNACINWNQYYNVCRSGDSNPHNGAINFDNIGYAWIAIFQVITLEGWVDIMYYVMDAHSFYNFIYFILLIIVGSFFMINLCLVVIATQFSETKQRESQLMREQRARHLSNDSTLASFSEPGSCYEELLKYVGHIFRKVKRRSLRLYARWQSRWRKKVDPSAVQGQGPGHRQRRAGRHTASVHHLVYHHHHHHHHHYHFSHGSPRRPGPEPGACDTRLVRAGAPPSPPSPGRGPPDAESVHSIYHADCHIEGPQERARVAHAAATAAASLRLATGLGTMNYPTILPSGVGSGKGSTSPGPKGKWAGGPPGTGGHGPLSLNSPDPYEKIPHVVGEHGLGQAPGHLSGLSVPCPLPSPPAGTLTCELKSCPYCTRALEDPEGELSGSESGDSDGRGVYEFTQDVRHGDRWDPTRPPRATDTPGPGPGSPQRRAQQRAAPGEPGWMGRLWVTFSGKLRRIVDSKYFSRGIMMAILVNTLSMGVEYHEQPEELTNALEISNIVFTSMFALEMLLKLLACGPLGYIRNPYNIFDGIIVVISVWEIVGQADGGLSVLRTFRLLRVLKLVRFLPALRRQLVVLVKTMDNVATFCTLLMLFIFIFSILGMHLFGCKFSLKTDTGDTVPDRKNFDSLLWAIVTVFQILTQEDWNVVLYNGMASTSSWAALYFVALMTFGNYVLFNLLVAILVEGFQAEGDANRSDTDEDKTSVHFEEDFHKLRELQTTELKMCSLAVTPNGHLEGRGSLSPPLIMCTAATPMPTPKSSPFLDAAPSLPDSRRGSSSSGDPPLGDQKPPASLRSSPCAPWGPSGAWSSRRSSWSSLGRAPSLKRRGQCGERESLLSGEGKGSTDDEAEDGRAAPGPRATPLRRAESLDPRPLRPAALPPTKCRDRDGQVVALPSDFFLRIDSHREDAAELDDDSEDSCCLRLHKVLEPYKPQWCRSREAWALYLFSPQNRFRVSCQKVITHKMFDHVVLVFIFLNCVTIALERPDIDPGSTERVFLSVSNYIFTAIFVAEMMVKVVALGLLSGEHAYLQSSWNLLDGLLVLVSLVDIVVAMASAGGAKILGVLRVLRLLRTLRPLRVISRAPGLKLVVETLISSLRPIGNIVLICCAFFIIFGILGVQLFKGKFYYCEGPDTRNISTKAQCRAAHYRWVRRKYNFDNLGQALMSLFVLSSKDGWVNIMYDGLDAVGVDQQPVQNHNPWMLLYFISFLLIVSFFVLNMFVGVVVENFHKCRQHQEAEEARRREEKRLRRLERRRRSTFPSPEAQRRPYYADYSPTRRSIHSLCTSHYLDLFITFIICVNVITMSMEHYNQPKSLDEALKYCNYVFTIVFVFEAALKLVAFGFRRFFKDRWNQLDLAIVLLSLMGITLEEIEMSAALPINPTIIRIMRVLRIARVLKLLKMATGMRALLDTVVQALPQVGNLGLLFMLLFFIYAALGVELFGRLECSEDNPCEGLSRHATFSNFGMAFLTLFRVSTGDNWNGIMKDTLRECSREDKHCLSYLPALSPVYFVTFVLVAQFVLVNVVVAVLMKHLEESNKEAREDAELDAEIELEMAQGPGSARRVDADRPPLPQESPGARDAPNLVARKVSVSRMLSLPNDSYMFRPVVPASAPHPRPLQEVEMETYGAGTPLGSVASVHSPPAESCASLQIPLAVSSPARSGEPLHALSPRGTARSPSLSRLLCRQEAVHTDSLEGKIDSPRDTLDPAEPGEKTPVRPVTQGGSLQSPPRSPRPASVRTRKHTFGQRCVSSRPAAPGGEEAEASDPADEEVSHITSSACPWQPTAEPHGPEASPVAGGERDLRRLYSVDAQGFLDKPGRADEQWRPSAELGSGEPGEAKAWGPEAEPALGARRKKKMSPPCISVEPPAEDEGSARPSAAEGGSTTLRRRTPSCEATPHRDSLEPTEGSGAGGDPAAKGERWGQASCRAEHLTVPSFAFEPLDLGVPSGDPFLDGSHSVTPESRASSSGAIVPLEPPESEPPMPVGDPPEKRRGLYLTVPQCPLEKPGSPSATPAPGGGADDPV

Point of comparison: `COc1cccc(N2CC(C(=O)Nc3c(C)cccc3C)CC2=O)c1` (stereo unspecified), B-score 0.386. Against it:
- COC(=O)c1cc(Cl)c(NC(=O)c2ccco2)cc1OC — lower, -0.41
- COc1ccc(NC(=O)c2cccc(NC(=O)c3ccco3)c2)c(OC)c1 — lower, -2.2
- Cc1nc(C(=O)NCc2ccccc2)sc1C1(C)CC(c2cccnc2)=NO1 (stereo unspecified) — lower, 0.0411
- CCOC(=O)c1ccc(NC(=O)c2nc[nH]c2C(=O)NCc2ccccc2)cc1 — lower, -0.706
- CSc1ccc(S(=O)(=O)NC2CCCCC2)cc1 — lower, -0.215
- CSc1ccc(S(=O)(=O)NCc2ccc(Cl)cc2)cc1 — lower, -1.35
- CC(C)(C)OC(=O)NCCCC1=CC2=CC(=O)C(C)(OC(=O)c3ccco3)C(=O)C2=CO1 (stereo unspecified) — lower, 0.291
- CCNC(=S)NNC(=O)Cc1ccccc1 — higher, 0.703
- Cc1ccc(NC(=S)NC(=O)c2ccc(-c3ccccc3)cc2)cc1 — lower, -0.678
- CCOc1c2ccc(C(=O)NCc3ccc4c(c3)OCO4)cc2nn1C — lower, 0.329
- CC(=O)NS(=O)(=O)c1ccc(NC(=O)/C=C/c2ccccc2Cl)cc1 — lower, -1.8
- CCNc1nc(N)nc(-c2cc(Cl)ccc2OC)n1 — higher, 0.499
- CC[C@@H](C)[C@@H](C(=O)N1CCN(C(=O)OC(C)(C)C)CC1)n1cc(CCC(=O)O)nn1 — higher, 1.09
- CC(C)(C)C(=O)Nc1ccc(C(=O)N/N=C/c2ccccc2OC(=O)c2ccc(Cl)cc2Cl)cc1 — lower, -2.74
- COc1ccc(Cl)cc1C(=O)NCC#N — higher, 0.746
- CCOc1cc(/C=C2/N=C(c3ccc(C(C)(C)C)cc3)OC2=O)cc(Cl)c1OS(C)(=O)=O — lower, -1.04
- CCn1cc(C(=O)NCc2ccc3c(c2)OCO3)c2cc(OC)c(OC)cc2c1=O — higher, 0.417
- CC(C)NC(=O)CSc1ccccc1C(=O)NCc1ccc2c(c1)OCO2 — lower, 0.374
- O=C(CSc1nc(C2CC2)nc2ccccc12)Nc1ccc2c(c1)OCCO2 — lower, 0.0431
- COc1ccc2oc(C)c(NC(C)=O)c2c1 — lower, 0.131
- COc1ccc(OC)c(C(=O)c2ccc(C(=O)O)cc2)c1 — lower, -3.15
- Cc1ccccc1C(=O)N1CCC(C(=O)Nc2ccc(S(=O)(=O)N(C)C(C)C)cc2)CC1 — lower, 0.159
- NC(=O)CC[C@@H]1NC(=O)[C@H](CO)NC(=O)c2cc([N+](=O)[O-])cc(I)c2NCC[C@@H](C(N)=O)NC1=O — higher, 0.984
- O=C(COC(=O)c1ccc2c(c1)OCCO2)NCc1ccccc1 — lower, -0.412
- O=C(CC(Cc1ccccc1)C(=O)O)NCCc1ccc2c(c1)OCO2 (stereo unspecified) — lower, -0.225
- COc1ccc(CNC(=O)[C@@H]2CC=C[C@@H]3CCN(C4CC4)C(=O)[C@@H]32)cc1 — higher, 1.86
- CC[C@H](C)[C@@H](C(=O)N1CCNCC1)n1cc([C@@H](N)Cc2ccc(O)cc2)nn1 — lower, 0.0182
- Cc1cccc(N(C(=O)Cc2cccs2)C(C(=O)NC2CCCC2)c2ccsc2)c1 (stereo unspecified) — lower, -1.16
- CCC1(CC)C(=O)C2=C3C1[C@H](C(=O)OC)C=C(C(=O)OC)C[C@H]3[C@H]1C(=O)N(Cc3ccccc3)C(=O)[C@H]1[C@H]2C (stereo partly specified) — higher, 0.691
- Cc1ccc(-c2cc(=O)c3ccc(Cl)cc3[nH]2)cc1 — lower, -0.0223
- O=c1[nH]n(-c2cccc(Cl)c2)c2ncccc12 — lower, 0.173
- Cc1ccc(C)n1C(Cc1ccccc1)C(=O)O (stereo unspecified) — higher, 1.91
- CC1=CC(C)(C)Nc2ccc(OC(=O)CN3C(=O)C4CCCCC4C3=O)cc21 (stereo unspecified) — lower, -0.00954
- COCCCn1c(SCc2cccc(OC)c2)nc2cc(OC)c(OC)cc2c1=N — lower, -0.819
- C=C1CCN([C@H](C(=O)NCc2cc(OC)c(OC)c(OC)c2)C(C)C)S(=O)(=O)c2ccccc21 — higher, 1.03
- COc1ccc2cc1Oc1ccc(cc1)C[C@H]1c3cc(c(OC)cc3CCN1C)Oc1c(O)c(OC)cc3c1[C@H](C2)N(C)CC3 — higher, 1.81
- COc1ccc(-c2cc(C(=O)n3cnc4ccccc43)c3ccccc3n2)cc1 — lower, -0.0392
- COc1ccccc1CSc1nc2ccccc2[nH]1 — lower, -0.942
- O=C(COc1ccccc1)NCCc1nc2ccccc2[nH]1 — lower, 0.299
- COc1ccccc1C1/C(=C(/O)c2ccc(OC(C)C)cc2)C(=O)C(=O)N1c1cc(C)on1 (stereo unspecified) — lower, -0.532
- O=C1C(=O)N(CCN2CCOCC2)C(c2ccccn2)/C1=C(/O)c1ccc(Cl)cc1 (stereo unspecified) — lower, -0.156
- Cc1cccc(NC(=S)Nc2ccc(Br)cc2)c1 — lower, -1.14

With `COc1cccc(N(C(=O)c2ccn[nH]2)C2(C(=O)Nc3c(C)cccc3C)CCCCC2)c1` the B-score was -4.96 (active).
For `COc1ccccc1C(=O)Nc1ccc(NC(=O)c2ccco2)c(C)c1`, the B-score was -5.24 (active).
`Oc1c(Cl)cc(Cl)c(Cl)c1Cc1c(O)c(Cl)cc(Cl)c1Cl` was tested, and the B-score was -5.05 (active).
In the case of `CSc1ccc(S(=O)(=O)Nc2cccc(F)c2)cc1`, the B-score is reported as -4.09 (active).
In the case of `COc1ccc(C(=O)NC(=S)NNC(=O)CCc2ccccc2)cc1`, the B-score is reported as -4.4 (active).
With `COC(=O)/C(=C\Nc1ccccc1)NC(=O)c1ccc(Cl)cc1Cl` the B-score was -5.14 (active).
In the case of `Cc1nc2c(C(=O)NCc3ccc4c(c3)OCO4)c[nH]n2c(=O)c1Cc1ccccc1F`, the B-score is reported as -5.22 (active).
For `COc1ccc(OC)c(C(=O)c2coc3ccc(OC)cc23)c1`, the B-score was -3.61 (active).
For `O=C(NCCc1ccc2c(c1)OCCO2)c1cc2ccccc2o1`, the B-score was -3.85 (active).
In the case of `Cc1[nH]n(-c2cccc(Cl)c2)c(=O)c1-c1ccc(Cl)cc1`, the B-score is reported as -7.48 (active).
In the case of `CC1=CC(C)(C)Nc2ccc(OC(=O)C(Cc3ccccc3)N3C(=O)C4CCCCC4C3=O)cc21` (stereo unspecified), the B-score is reported as -5.23 (active).
`COc1ccc(-c2[nH]nc(-c3ccccc3)c2-c2nc3ccccc3[nH]2)cc1` was tested, and the B-score was -6.24 (active).
With `Cc1cc(N2C(=O)C(=O)/C(=C(/O)c3ccc(Cl)cc3)C2c2cccc(Br)c2)no1` (stereo unspecified) the B-score was -7.89 (active).
